The source of these data is PubChem BioAssay (NCI).

Test [1] in a line: NCI Yeast Anticancer Drug Screen. Data for the rad50 strain (AID 155).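 Also: 0% = growth of vehicle-only cultures of the same strain.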 As to conditions: S. cerevisiae rad50 strain growth inhibition; at 50.0 µM; hits give high values. The method, boiled down:
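Inhibition values express reduced yeast growth in compound-treated cultures relative to vehicle-treated controls.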

The nature of test [2]: NCI Yeast Anticancer Drug Screen. Data for the mec2-1 strain (AID 157). As to conditions: S. cerevisiae mec2-1 strain, at 50.0 µM, hits give high values. A digest of the protocol:
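Growth inhibition is read against vehicle-treated controls after compound exposure of the mec2-1 yeast strain, which is defective in DNA damage repair or cell cycle control.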

The nature of test [3]: NCI Yeast Anticancer Drug Screen. Data for the sgs1 mgt1 strain (AID 161).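 Also: 0% = growth of cultures given vehicle only.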 The note with it: S. cerevisiae sgs1 mgt1 strain, at 50.0 µM, hits give high values. The method, boiled down: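 Growth of a repair-deficient yeast mutant was monitored after compound treatment and expressed as inhibition relative to vehicle-treated cultures.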
Test [4] can be described thus: NCI Yeast Anticancer Drug Screen. Data for the cln2 rad14 strain (AID 165).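 Also: 0% = growth equal to vehicle treated cultures.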 The note with it: S. cerevisiae cln2 rad14 strain, at 50.0 µM, hits give high values. A digest of the protocol: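 Growth inhibition, relative to vehicle-treated controls, is the read-out. The test organism is a yeast strain with defined genetic alterations, cln2 rad14.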
A short description of test [5]: NCI Yeast Anticancer Drug Screen. Data for the bub3 strain (AID 167). As to conditions: S. cerevisiae bub3 mutant strain, at 50.0 µM, hits give high values. A digest of the protocol: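 Steps: expose the mutant yeast strain to compound; grow alongside vehicle-treated cultures; measure growth; express inhibition against the vehicle cultures.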
Test [6] is described as follows: NCI Yeast Anticancer Drug Screen. Data for the mlh1 rad18 strain (AID 175). The note with it: S. cerevisiae mlh1 rad18 strain growth inhibition; at 50.0 µM; hits give high values. The method, boiled down:
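Cells of a genetically altered yeast strain, deficient in DNA damage repair, were treated with compound. Their growth was then compared with that of vehicle-treated cultures to give inhibition.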

Structures are written as SMILES. Compounds without any hit were thinned out: in the full panel of roughly 79,000, 15% have a hit. Values without a mark were called inactive. Calls of active or inactive are those of the source. Rule as the data show it: active = growth inhibition above about 70%; inactive = the rest.

As to `CC(=O)OCC1OC2OC(C)(C)OC2C1NC(=O)C(F)(F)F` (stereo unspecified), the growth inhibition was 16.5% in test [1]; -2.5% in test [2]; -8.15% in test [3]; 10.3% in test [4]; -5.6% in test [5]; 9.25% in test [6].

Turning to `COc1ccc(NS(=O)(=O)c2ccc(N=Cc3c4ccccc4nc4ccccc34)cc2)nn1`, the growth inhibition in test [1] is 96.8% (active); in test [2], 95.5% (active); in test [3], 91.6% (active); in test [4], 79.9% (active); in test [5] it was 93.5% (active); in test [6], 90.8% (active).

Turning to `COc1ccc2c(c1)CC[C@@H]1[C@@H]2CC[C@@]2(C)[C@H]1C[C@@](C)(O)[C@H]2O`, the growth inhibition in test [1] was -5.65%; in test [2], 3.05%; in test [3] it was -2.45%; in test [4] it was -59.9%; in test [5], 10.8%; in test [6] it was -11.7%.

For `C=CCNC(=O)OCCCl`, the growth inhibition is 6% in test [1]; -1.45% in test [2]; -9.6% in test [3]; 5.95% in test [4]; -4.5% in test [5]; 15.1% in test [6].

As to `O=C(O)c1cc(=O)c2cc(Cc3ccccc3)ccc2[nH]1`, the growth inhibition in test [1] was 4.7%; in test [2], 6.5%; in test [3], 10.4%; in test [4], 9.8%; in test [5], 11.1%; in test [6], 12.8%.

For the compound `COc1ccc(NC(=O)CC(=O)N2N=C(N(CCC#N)c3ccccc3Cl)CC2c2ccccc2)cc1` (stereo unspecified), the growth inhibition in test [1] is -13.4%; in test [2], -23.6%; in test [3] it was -1%; in test [4], 10.7%; in test [5], -4.55%; in test [6] it was -28.9%.

On to `CC1C2CC(C3(C)OCCO3)CCC2(C)CCC12OCCO2` (stereo unspecified), for which the growth inhibition in test [1] is 1.65%; in test [2], 16.9%; in test [3], 3.15%; in test [4], 11.5%; in test [5], 2.9%; in test [6], 5.4%.

`CC(C)CCCC(C)CCCC(C)CCCC(C)CC(=O)O` (stereo unspecified): the growth inhibition was -9.35% in test [1]; -25.5% in test [2]; -16.9% in test [3]; 43% in test [4]; -1.2% in test [5]; -23.3% in test [6].

With `Cc1cc(C)c(CN(C)C)c(CC(O)c2ccccc2)c1` (stereo unspecified), the growth inhibition in test [1] was 10.8%; in test [2], -5.95%; in test [3], 7.4%; in test [4], -15%; in test [5] it was 3.45%; in test [6], -1.95%.

On to `O.O.[Cu+2].[Cu+2].[NH-]CCC(=O)[N-]C(Cc1cnc[nH]1)C(=O)O.[NH-]CCC(=O)[N-]C(Cc1cnc[nH]1)C(=O)O` (stereo unspecified), for which the growth inhibition in test [1] was -26.1%; in test [2], 5.8%; in test [3] it was 0.95%; in test [4], 31.8%; in test [5] it was 6.35%; in test [6], 11.8%.

Consider `O=C1CCC(O)=C1O`, for which the growth inhibition is -7.75% in test [1]; -11.4% in test [2]; 2.3% in test [3]; 26.5% in test [4]; -2.35% in test [5]; -0.25% in test [6].

On to `CC(C)/C=C\C(=O)CC(C)C`, for which the growth inhibition in test [1] was -3.65%; in test [2] it was 28.8%; in test [3], 9.35%; in test [4], 5.9%; in test [5], 17.4%; in test [6], 18.6%.

On to `CN(C)C(=O)Nc1cccc2nsnc12`, for which the growth inhibition in test [1] was 12.4%; in test [2], -2.75%; in test [3], 11%; in test [4] it was -50.5%; in test [5], -5.95%; in test [6], 29.6%.

Regarding `CCOC(=O)CNc1nc(Cl)nc(NCC(=O)OCC)n1`, the growth inhibition in test [1] was 3.05%; in test [2], -4.6%; in test [3], -0.05%; in test [4] it was -43.2%; in test [5], 28.9%; in test [6] it was 1.4%.

For the compound `Cc1cc(C)c2c(c1)C(=O)c1ccccc1C2=O`, the growth inhibition in test [1] is 42.6%; in test [2] it was 47.1%; in test [3] it was 47.4%; in test [4] it was 38%; in test [5], 30.9%; in test [6], 58.8%.

With `N#CSCC(=O)CCC(=O)O`, the growth inhibition is -2.75% in test [1]; 0.7% in test [2]; -8.8% in test [3]; -15% in test [4]; 3.75% in test [5]; -1.1% in test [6].

With `CCOc1c(N2CCOCC2)c(=O)c1=O`, the growth inhibition is 11.6% in test [1]; -19.4% in test [2]; 5.7% in test [3]; 6.65% in test [4]; 30.9% in test [5]; 5.95% in test [6].

Consider `COc1cc2c(cc1OC)C(c1ccccc1)OCC2` (stereo unspecified), for which the growth inhibition in test [1] is -8.25%; in test [2], 9.65%; in test [3], 6.8%; in test [4], -46.1%; in test [5] it was -2.6%; in test [6] it was -2.05%.

With `CC1(C)[C@@H]2C[C@H]1[C@@H](Cc1cccc(C[C@H]3c4cc(-c5ccccn5)ncc4[C@H]4C[C@@H]3C4(C)C)c1)c1cc(-c3ccccn3)ncc12`, the growth inhibition in test [1] is 45.4%; in test [2], 28.2%; in test [3], 45.4%; in test [4], 16.8%; in test [5], 45.9%; in test [6], 45.4%.

For `Cc1ccccc1C1OC(=O)c2ccc3ccccc3c21` (stereo unspecified), the growth inhibition in test [1] is 10.6%; in test [2], 1.8%; in test [3] it was 14.4%; in test [4], 7.95%; in test [5], 1.45%; in test [6], 6.55%.

As for `Cn1cncc1CC1COC(=O)C1C(O)c1ccccc1` (stereo unspecified), the growth inhibition is 11% in test [1]; 8.45% in test [2]; -14.2% in test [3]; -1.5% in test [4]; -26.9% in test [5]; -53.9% in test [6].
